From PubChem
Many of the other results were omitted from the sample, so hits are more common in it than they were.
ROC1-CUL1 inh = inhibitors of human ROC1-CUL1 ubiquitin ligase activity; P62877+Q13616; in vitro K48 di-Ub FRET, acceptor:donor ratio, 45 min; inhibition, % at 10 µM; 0.6% of 140,000 active; AID 1347404; in the data active = inhibition above about 25%
Target sequence (P62877 whole entry, looked up): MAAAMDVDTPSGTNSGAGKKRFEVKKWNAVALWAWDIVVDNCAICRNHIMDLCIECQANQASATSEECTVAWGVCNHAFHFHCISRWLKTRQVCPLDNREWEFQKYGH
Target sequence (Q13616 whole entry, looked up): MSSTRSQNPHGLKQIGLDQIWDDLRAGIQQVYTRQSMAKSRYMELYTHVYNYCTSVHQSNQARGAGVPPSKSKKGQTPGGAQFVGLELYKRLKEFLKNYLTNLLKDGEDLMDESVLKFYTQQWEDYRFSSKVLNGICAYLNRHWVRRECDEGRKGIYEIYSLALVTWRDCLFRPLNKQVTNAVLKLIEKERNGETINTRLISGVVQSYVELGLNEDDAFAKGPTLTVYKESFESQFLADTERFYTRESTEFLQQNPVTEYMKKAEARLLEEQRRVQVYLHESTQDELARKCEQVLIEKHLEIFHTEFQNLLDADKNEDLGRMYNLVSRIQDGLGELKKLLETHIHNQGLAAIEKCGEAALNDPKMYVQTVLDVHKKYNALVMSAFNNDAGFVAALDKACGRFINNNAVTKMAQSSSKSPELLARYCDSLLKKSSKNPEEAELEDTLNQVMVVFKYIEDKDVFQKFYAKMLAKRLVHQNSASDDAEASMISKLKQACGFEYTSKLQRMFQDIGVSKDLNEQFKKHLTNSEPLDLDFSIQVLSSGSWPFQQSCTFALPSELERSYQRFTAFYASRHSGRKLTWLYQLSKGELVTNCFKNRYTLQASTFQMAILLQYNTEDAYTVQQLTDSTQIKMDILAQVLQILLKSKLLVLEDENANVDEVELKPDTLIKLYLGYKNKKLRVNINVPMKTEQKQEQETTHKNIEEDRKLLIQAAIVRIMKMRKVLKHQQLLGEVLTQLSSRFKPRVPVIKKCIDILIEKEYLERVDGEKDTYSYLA
Numbers without * were called inactive.

SMILES | ROC1-CUL1 inh
COc1cccc(/C=C2\C(=O)N(c3ccc(S(N)(=O)=O)cc3)N=C2C)c1 | 96.6*
O=C1C(=O)c2c(C(=O)c3cccs3)coc2-c2ccccc21 | -4.8
N#Cc1ccccc1COc1ccc(/C=C2/SC(=Nc3cccc(C(=O)O)c3)NC2=O)cc1 | 89.3*
CSc1nnc(-c2ccccc2N=CC2C(=O)N(c3ccccc3)N=C2C)c(=O)[nH]1 (centres undefined) | 1.8
O=[N+]([O-])c1ccc2nc(-c3ccc(Br)cc3)cn2c1 | 5.4
O=C(O)Cc1ccccc1Sc1cccc(C(F)(F)F)c1 | -1.4
COc1ccc(-c2cnnc(NCCc3cccc(OC)c3)n2)cc1 | 0.2
Cc1ccc(N2C(=O)NC(=O)/C(=C\c3cc(Br)c(Sc4ccc(Cl)cc4)o3)C2=O)cc1 | 99.6*
Cc1ccc(C)n1-c1ccc(CC(=O)O)cc1 | 66.9*
CC1=NC2=C(C(=O)c3ccccc32)C(c2ccc(F)cc2)C1C#N (centres undefined) | 10.9
Cc1[nH]n(-c2ccccc2)c(=O)c1C(c1ccc(C(=O)O)cc1)c1c(C)[nH]n(-c2ccccc2)c1=O | -11.9
CCOc1ccc2ccc(OCC)c(/C=N/NC(=O)Nc3ccc(Cl)cc3)c2c1 | -9.0
CCS(=O)(=O)N1CCC(C(=O)Nc2ccc(OC)c(Cl)c2)CC1 | -1.2
Nc1ccccc1C(=O)Nc1cccc(Cl)c1 | 9.9
COC(=O)c1ccc(C)c(OC(=O)c2cc(F)c(Cl)nc2Cl)c1 | -2.0
CC1=NC(=O)NC(c2cn(-c3ccccc3)nc2-c2ccc(OC(C)C)c(C)c2)C1C(=O)OC(C)C (centres undefined) | -9.3
CCOc1cc(/C=C2\C(=O)NN(c3ccccc3)C2=O)cc(Cl)c1OCCOc1ccc(OC)cc1 | 9.2
Cc1cccc(COc2ccccc2/C=C2\C(=O)NN(c3ccccc3)C2=O)c1 | 8.2
COc1ccc2c(=O)c(I)coc2c1 | -2.5
NCc1cc2cc(I)ccc2s1 | 7.1
CCOc1cc(/C=C2\SC(=Nc3ccccc3C)N(c3ccccc3C)C2=O)ccc1O | -7.0
O=C(NNS(=O)(=O)c1ccc([N+](=O)[O-])cc1)C(=O)NC1CCCCC1 | -0.6
CCc1[nH]nc2c1C1(C(=O)N(CC)c3ccccc31)C(C#N)C(=N)O2 (centres undefined) | 2.1
COC(=O)c1c(C)sc(-c2c(-c3ccc4c(c3)OCCO4)[nH]c3[nH]c(=O)[nH]c(=O)c23)c1O | 7.8
COc1cc(/C=C2\C(=O)N(c3ccc(S(N)(=O)=O)cc3)N=C2C(F)(F)F)ccc1OCC(C)C | 34.7*
SMILES | ROC1-CUL1 inh
CCN=C1CC=C(Br)C=C(C(=O)/C=C/c2ccc(C(F)(F)F)cc2)C1=O | 5.5
O=C1/C(=C\c2ccccc2)CCC/C1=C\c1ccccc1 | -1.0
CC1=NN(c2ccccc2)C(=O)C1C=Nc1ccccc1-c1nnc(SCc2ccccc2)[nH]c1=O (centres undefined) | 36.6*
Cc1ccc(C2C(C(=O)c3ccc(OCc4ccccc4)c(C)c3)C(=O)C(=O)N2CCN(C)C)cc1 (centres undefined) | 72.0*
Cc1ccc(O)c(C2N(Cc3ccccc3)CCN2Cc2ccccc2)c1 | 7.5
COc1ccccc1CCC(=O)Nc1cnn(CC(=O)NCc2cc(F)cc(C(F)(F)F)c2)c1 | 1.1
CCOc1cc(C2C(C(=O)c3cc(C)ccc3C)C(=O)C(=O)N2CCc2ccccc2)ccc1O (centres undefined) | 3.9
Cc1cc(C)c2c(=O)[nH]c(SCC(=O)c3ccc(O)c(O)c3)nc2n1 | 3.5
CC(/C=C1\SC(=S)N(c2cccc(C(=O)O)c2)C1=O)=C\c1ccccc1 | 65.9*
COc1cc(/C=C2/C(=O)N(c3ccc(S(=O)(=O)O)cc3)N=C2C)ccc1OC(=O)c1cccs1 | 55.9*
c1nc(CCNc2nc3nonc3nc2N2CCSCC2)cs1 | -4.2
O=C1C2=CC(C=NCC(O)CO)C(=O)N2c2ccccc21 (centres undefined) | 25.3*
Cc1nnc(N2C(=O)C(=O)C(C(=O)c3cc4ccccc4o3)C2c2ccc(Cl)c(Cl)c2)s1 (centres undefined) | -8.7
Fc1ccc(C(CCCN2CCN(C3Cc4ccc(Cl)cc4Sc4ccc(Cl)cc43)CC2)c2ccc(F)cc2)cc1 (centres undefined) | -7.0
Cc1ccc(/C=C2\N=C(c3ccc(C)cc3)OC2=O)cc1 | -6.9
O=C1NN(c2cccc(C(F)(F)F)c2)C(=O)/C1=C\c1ccc(Br)cc1 | 5.5
O=C(C[n+]1ccc(-c2ccccc2)cc1)c1ccccc1 | -1.3
O=C(N/N=C/c1ccc(-c2cccc(C(=O)O)c2)o1)Nc1ccc(Cl)cc1 | 0.6
COc1cc(/C=C2/SC(=S)N(CC(=O)O)C2=O)ccc1OC(=O)c1ccc(C)cc1 | 93.0*
N=C1C(=O)c2c(N)cccc2C(=O)C1Br (centres undefined) | 102.5*
CC(=O)N1C(=O)/C(=C2\C=C(c3ccccc3)OC2=O)c2ccccc21 | 10.9
Cc1ccccc1N1OC2C(=O)N(c3ccccc3Cl)C(=O)C2C1c1ccc(N(C)C)cc1 (centres undefined) | -7.4
CCOc1cc(/C=C2\C(=O)NN(c3ccccc3)C2=O)cc(Br)c1OCc1ccc(Cl)c(Cl)c1 | 11.8
